Source: PubChem BioAssay (NCATS)
Results filed as inconclusive are left out. The source made the active and inactive calls. Unless noted, calls follow the shape of the dose curve; as a rule, active = well fitted curve in the direction sought with a large enough effect; inconclusive = small, poorly fitted or top-dose-only effect, or another doubt; inactive = no such curve, though single readings can be large; an effect the other way counts as inactive or inconclusive.

What was measured:
[1] = target: Glucocorticoid receptor (Homo sapiens) (UniProt P04150); assay: GR-GFP Redistribution (AID 450;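 active = compounds whose dose series gives a full or clear partial fitted curve of increased nuclear translocation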; also: potency is read from the fitted curve at half-maximal effect); settings: U2OS GR-GFP nuclear translocation, laser cytometry, 2 h
Chain of Glucocorticoid receptor (Homo sapiens) (P04150 whole entry, looked up, the tested form may be a part): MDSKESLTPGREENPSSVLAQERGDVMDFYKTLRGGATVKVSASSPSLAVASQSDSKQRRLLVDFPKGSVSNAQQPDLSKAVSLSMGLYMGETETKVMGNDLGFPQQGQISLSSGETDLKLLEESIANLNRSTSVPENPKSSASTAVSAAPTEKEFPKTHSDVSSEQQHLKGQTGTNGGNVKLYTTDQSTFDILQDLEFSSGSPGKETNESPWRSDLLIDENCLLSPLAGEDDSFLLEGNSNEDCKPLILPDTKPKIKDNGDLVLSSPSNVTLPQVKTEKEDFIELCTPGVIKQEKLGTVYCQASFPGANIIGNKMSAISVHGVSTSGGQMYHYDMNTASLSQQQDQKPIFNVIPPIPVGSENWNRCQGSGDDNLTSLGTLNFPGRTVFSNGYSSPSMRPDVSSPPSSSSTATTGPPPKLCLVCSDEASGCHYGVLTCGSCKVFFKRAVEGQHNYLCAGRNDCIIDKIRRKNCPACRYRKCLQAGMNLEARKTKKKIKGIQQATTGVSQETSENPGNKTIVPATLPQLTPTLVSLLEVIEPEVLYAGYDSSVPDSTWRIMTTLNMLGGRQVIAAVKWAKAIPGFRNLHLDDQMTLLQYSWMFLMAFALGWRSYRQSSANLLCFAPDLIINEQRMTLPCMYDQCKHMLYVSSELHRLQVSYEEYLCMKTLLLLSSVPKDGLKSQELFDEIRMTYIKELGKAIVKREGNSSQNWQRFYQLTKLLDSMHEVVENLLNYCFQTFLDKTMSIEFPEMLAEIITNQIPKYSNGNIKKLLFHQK

[2] = target: Glucocorticoid receptor (Homo sapiens) (UniProt P04150); assay: GR-EFC Redistribution (AID 451; calls by dose curve; also: potency is read from the fitted curve at half-maximal effect); settings: CHO-K1 GR-EFC translocation, beta-gal luminescence, 2 h
In short: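 CHO-K1 cells stably expressing nuclear-localized β-gal enzyme acceptor and GR fused C-terminally to the enzyme donor fragment; ligand-driven nuclear translocation restores β-gal by complementation. Compounds titrated up to 46 uM final, 2 h at 37 °C; luminescence read.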

[3] = target: Mitogen-activated protein kinase 10 (Mus musculus) (UniProt Q61831); assay: JNK3 AlphaScreen Assay (AID 530; active = well fitted curve in either direction with a large enough effect, not every such curve was filed as active;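 also: kinase came from lysate of stimulated human HepG2 cells; signal reports phosphorylation of biotinylated GST-cJun 1-79 at Ser73 with 10 µM ATP; % is scaled to controls: 0 for no effect and ±100 for the full control effect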); settings: JNK3 lysate, c-Jun phosphorylation; series mostly up to 25.6 µM
In short: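 JNK3 came from HepG2 lysates pre-activated with IL-1beta and TNF-alpha and phosphorylated biotinylated GST-cJun (1-79) at 10 uM ATP, pH 7.6, room temperature. Compounds were titrated. AlphaScreen signal used anti-phospho-cJun (Ser73) antibody.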

[4] = qHTS Assay for Lipid Storage Modulators (AID 1519; calls by dose curve; as to activity change, negative = inhibition: % is scaled to controls: 0 for no effect and ±100 for the full control effect); settings: Drosophila S3 cells, BODIPY lipid droplet/cell ratio, laser cytometry, cells loaded with oleic acid
In short: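 Cells seeded at 5,000 per well were treated with compounds over a concentration series and loaded with oleic acid (400 uM, as added). Lipid droplet fluorescence (488 nm excitation, 500-530 nm channel) was read by laser-scanning cytometry and normalized to 20 uM Triacsin C.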

[5] = target: ATP-dependent 6-phosphofructokinase (Trypanosoma brucei brucei) (UniProt O15648); assay: qHTS Assay to Find Inhibitors of T. brucei phosphofructokinase: hit validation (AID 492961);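 also: luminescence reports ADP formed as PFK phosphorylates fructose-6-phosphate with ATP; % is scaled to controls: 0 for no effect and ±100 for the full control effect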; settings: T. brucei PFK, ADP-Glo luminescence; series mostly up to 24.3 µM
Chain of ATP-dependent 6-phosphofructokinase (Trypanosoma brucei brucei) (O15648 whole entry, looked up): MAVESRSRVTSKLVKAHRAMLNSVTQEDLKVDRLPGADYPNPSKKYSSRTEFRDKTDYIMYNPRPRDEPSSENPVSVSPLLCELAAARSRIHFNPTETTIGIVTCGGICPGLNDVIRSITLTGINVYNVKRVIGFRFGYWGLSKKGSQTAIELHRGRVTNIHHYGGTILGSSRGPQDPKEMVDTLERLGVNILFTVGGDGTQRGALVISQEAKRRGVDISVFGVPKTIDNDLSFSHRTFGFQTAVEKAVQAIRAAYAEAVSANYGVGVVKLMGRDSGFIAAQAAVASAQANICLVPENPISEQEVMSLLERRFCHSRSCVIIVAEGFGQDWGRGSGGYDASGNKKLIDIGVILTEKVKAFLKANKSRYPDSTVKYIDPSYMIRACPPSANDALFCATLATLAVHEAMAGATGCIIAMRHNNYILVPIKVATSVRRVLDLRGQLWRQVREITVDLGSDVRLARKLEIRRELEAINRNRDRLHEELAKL
In short: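 Percent activity derived from corrected luminescence, normalized between 0x and 1x enzyme controls, then fitted to concentration-response curves. Conditions: 1.25 nM PFK, 0.1 mM ATP, 0.5 mM F6P, 45 min RT.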

[6] = tested on: C2A; assay: qHTS profiling for inhibitors of Plasmodium falciparum proliferation (AID 504749); also: nearly all actives have a fitted effect of over 60% in size; also: potency is read from the fitted curve at half-maximal effect;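 as to activity, negative = inhibition: 0% = DMSO vehicle and full inhibition = artemisinin control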; settings: P. falciparum in erythrocytes, SYBR Green DNA, 72 h; series mostly up to 12.8 µM
In short: (§1)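 P. falciparum-infected erythrocytes (0.3% parasitemia, 2.5% hematocrit final) were exposed to compounds for 72 h at 37 C in 5% CO2, then lysed with SYBR Green buffer overnight at room temperature; parasite DNA fluorescence was normalized to artemisinin and DMSO controls.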

[7] = tested on: CP237; assay: as above; settings: P. falciparum in erythrocytes, SYBR Green DNA, 72 h; series mostly up to 12.8 µM
In short: as §1

[8] = tested on: CP238; assay: as above; settings: P. falciparum in erythrocytes, SYBR Green DNA, 72 h; series mostly up to 12.8 µM
In short: as §1

[9] = tested on: CP252; assay: as above; settings: P. falciparum in erythrocytes, SYBR Green DNA, 72 h; series mostly up to 12.8 µM
In short: as §1

[10] = tested on: CP262; assay: as above; settings: P. falciparum in erythrocytes, SYBR Green DNA, 72 h; series mostly up to 12.8 µM
In short: as §1

[11] = tested on: CP269; assay: as above; settings: P. falciparum in erythrocytes, SYBR Green DNA, 72 h; series mostly up to 12.8 µM
In short: as §1

[12] = tested on: CP297; assay: as above; settings: P. falciparum in erythrocytes, SYBR Green DNA, 72 h; series mostly up to 12.8 µM
In short: as §1

[13] = target: Ubiquitin carboxyl-terminal hydrolase 1 (Homo sapiens) (UniProt O94782); assay: Inhibitors of USP1/UAF1: Pilot qHTS (AID 504865); settings: purified USP1/UAF1, Ub-rhodamine cleavage fluorescence; series mostly up to 114 µM;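 also: rhodamine fluorescence freed from ubiquitin-rhodamine substrate followed over time; top concentration of the series differs between compounds; % is scaled to controls: 0 for no effect and ±100 for the full control effect; nearly all actives have a fitted effect of over 35% in size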
Chain of Ubiquitin carboxyl-terminal hydrolase 1 (Homo sapiens) (O94782 whole entry, looked up): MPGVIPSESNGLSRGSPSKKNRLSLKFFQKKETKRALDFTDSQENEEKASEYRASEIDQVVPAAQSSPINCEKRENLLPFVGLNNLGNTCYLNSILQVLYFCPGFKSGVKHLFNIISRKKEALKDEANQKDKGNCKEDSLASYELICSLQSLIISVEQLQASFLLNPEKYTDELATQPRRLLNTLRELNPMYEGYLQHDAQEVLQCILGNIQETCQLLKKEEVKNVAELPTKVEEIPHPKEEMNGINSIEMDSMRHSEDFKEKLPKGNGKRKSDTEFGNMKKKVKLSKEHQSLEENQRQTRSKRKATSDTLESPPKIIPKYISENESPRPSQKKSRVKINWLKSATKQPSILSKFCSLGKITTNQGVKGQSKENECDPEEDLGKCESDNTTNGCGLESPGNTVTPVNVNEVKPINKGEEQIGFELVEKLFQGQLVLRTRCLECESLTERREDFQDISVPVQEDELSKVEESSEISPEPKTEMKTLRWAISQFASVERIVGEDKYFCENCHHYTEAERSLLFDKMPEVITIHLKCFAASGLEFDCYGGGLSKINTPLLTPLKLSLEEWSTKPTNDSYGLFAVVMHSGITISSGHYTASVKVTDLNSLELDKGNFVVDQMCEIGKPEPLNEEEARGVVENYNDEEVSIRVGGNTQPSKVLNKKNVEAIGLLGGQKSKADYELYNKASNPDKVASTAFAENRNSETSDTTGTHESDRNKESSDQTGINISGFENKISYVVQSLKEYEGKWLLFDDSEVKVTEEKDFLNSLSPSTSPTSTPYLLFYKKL
In short: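 USP1/UAF1 complex (1nM) preincubated with compound 15 min at room temperature, then Ub-Rho substrate (150nM final) added. Fluorescence read kinetically at 480/540 nm, 6 reads every 60 seconds. Buffer: 50mM HEPES pH 7.8, 0.5mM EDTA, 0.1 mg/ml BSA, 1mM TCEP, 0.01% Tween-20.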

[14] = qHTS profiling for inhibitors of Plasmodium falciparum proliferation (AID 504749); also: nearly all actives have a fitted effect of over 60% in size; also: potency is read from the fitted curve at half-maximal effect;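 as to activity, negative = inhibition: 0% = DMSO vehicle and full inhibition = artemisinin control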; settings: P. falciparum in erythrocytes, SYBR Green DNA, 72 h
In short: as §1

[15] = tested on: 3D7; assay: as above; settings: P. falciparum in erythrocytes, SYBR Green DNA, 72 h; series mostly up to 12.8 µM
In short: as §1

[16] = tested on: AS120; assay: as above; settings: P. falciparum in erythrocytes, SYBR Green DNA, 72 h; series mostly up to 12.8 µM
In short: as §1

[17] = tested on: CP217; assay: as above; settings: P. falciparum in erythrocytes, SYBR Green DNA, 72 h; series mostly up to 12.8 µM
In short: as §1

[18] = tested on: ECU; assay: as above; settings: P. falciparum in erythrocytes, SYBR Green DNA, 72 h; series mostly up to 12.8 µM
In short: as §1

[19] = tested on: PAD; assay: as above; settings: P. falciparum in erythrocytes, SYBR Green DNA, 72 h; series mostly up to 12.8 µM
In short: as §1

[20] = tested on: SC27B; assay: as above; settings: P. falciparum in erythrocytes, SYBR Green DNA, 72 h; series mostly up to 12.8 µM
In short: as §1

[21] = measured here: cell count channel max response
[22] = measured here: lipid channel max response
[23] = at 12.8 µM (top of the series), parasite line A
[24] = at 12.8 µM (top of the series), parasite line B

Cc1cccc(CN2CCN([C@@H](c3ccccc3)c3ccc(Cl)cc3)CC2)c1
-24.7%: max response [4, 22]
inactive: Potency [1] > 20.6 µM | Potency [2] > 20.6 µM | Potency [3] | activity change, negative = inhibition ([4]; at 25.7 µM (top of the series)) -11.4% | outcome [5] | Potency [6] | Potency [7] | Potency [8] | Potency [9] | Potency [10] | Potency [11] | Potency [12]
-11.7%: max response [4, 21]

CN(C)CCO[C@@H](c1ccc(Cl)cc1)c1ccccn1
inactive: Potency [1] > 20.6 µM | Potency [2] > 20.6 µM | Potency [3] | activity change, negative = inhibition ([4]; at 25.7 µM (top of the series)) -4.98% | Potency [13]
-21.7%: max response [4, 21]
-26%: max response [4, 22]

NC[C@@H]1O[C@H](O[C@H]2[C@H](O)[C@@H](O[C@H]3[C@H](O)[C@H](N)C[C@H](N)[C@H]3O[C@@H]3O[C@H](CO)[C@@H](O)[C@H](O)[C@@H]3N)O[C@H]2CO)[C@@H](N)[C@H](O)[C@@H]1O
-10.9%: max response [4, 21]
-14.4%: max response [4, 22]
inactive: Potency [1] > 20.6 µM | Potency [2] > 20.6 µM | Potency [3] | activity change, negative = inhibition ([4]; at 25.7 µM (top of the series)) -3.71%

O=C1O[C@@H]([C@@H](O)CO)[C@@H](O)[C@H]1O
inactive: Potency [1] > 20.6 µM | Potency [2] > 20.6 µM | activity change, negative = inhibition ([4]; at 25.7 µM (top of the series)) -0.208% | outcome [5] | Potency [13] | activity, negative = inhibition ([14]; at 28.7 µM (top of the series), parasite line A) -5.65% | activity, negative = inhibition ([14]; at 28.7 µM (top of the series), parasite line B) 14.7% | Potency [15] | Potency [16] | Potency [6] | Potency [17] | Potency [7] | Potency [8] | Potency [9] | Potency [10] | Potency [11] | Potency [12] | Potency [18] | Potency [19] | Potency [20]
8.38%: max response [4, 21]
7.66%: max response [4, 22]

CC1(C)S[C@@H]2[C@H](NC(=O)COc3ccccc3)C(=O)N2[C@H]1C(=O)O (tested in a mixture with another compound)
inactive: Potency [2] > 20.6 µM | Potency [3] | activity change, negative = inhibition ([4]; at 25.7 µM (top of the series)) 1.44% | Potency [13]
-7.85%: max response [4, 21]
-7.74%: max response [4, 22]

COc1cc(C2Oc3cc(C4Oc5cc(O)cc(O)c5C(=O)C4O)ccc3OC2CO)ccc1O (stereo not given)
24.8%: max response [4, 22]
5.37%: max response [4, 21]
inactive: Potency [1] > 20.6 µM | activity change, negative = inhibition ([4]; at 57.5 µM (top of the series)) 18.7%

C=CCO[C@@H](Cn1ccnc1)c1ccc(Cl)cc1Cl
-10.1%: max response [4, 21]
-7.51%: max response [4, 22]
inactive: Potency [1] > 20.6 µM | Potency [2] > 20.6 µM | Potency [3] | activity change, negative = inhibition ([4]; at 25.7 µM (top of the series)) -0.8%

CCCC[C@H](CC)CN1CN(C[C@@H](CC)CCCC)CC(C)(N)C1
inactive: Potency [3] | activity change, negative = inhibition ([4]; at 25.7 µM (top of the series)) -1.27% | outcome [5] | activity, negative = inhibition [14, 23] -5.01% | activity, negative = inhibition [14, 24] 14.7% | Potency [15] | Potency [16] | Potency [6] | Potency [17] | Potency [8] | Potency [9] | Potency [10] | Potency [11] | Potency [12] | Potency [18] | Potency [19] | Potency [20]
0.881%: max response [4, 21]
-2.09%: max response [4, 22]

C[N+]1(C)CCC[C@H]1C(=O)[O-]
6.12%: max response [4, 21]
inactive: Potency [1] > 20.6 µM | Potency [2] > 20.6 µM | Potency [3] | activity change, negative = inhibition ([4]; at 25.7 µM (top of the series)) -1.16%
4.64%: max response [4, 22]

O=C(O)COCCN1CCN([C@@H](c2ccccc2)c2ccc(Cl)cc2)CC1
-9.07%: max response [4, 21]
inactive: Potency [3] | activity change, negative = inhibition ([4]; at 25.7 µM (top of the series)) 0.348% | activity, negative = inhibition [14, 23] -5.9% | activity, negative = inhibition [14, 24] 11.4% | Potency [15] | Potency [16] | Potency [6] | Potency [17] | Potency [7] | Potency [8] | Potency [9] | Potency [10] | Potency [11] | Potency [12] | Potency [18] | Potency [19] | Potency [20]
-7.35%: max response [4, 22]

Clc1ccc([C@H](Cn2ccnc2)OCc2csc3c(Cl)cccc23)c(Cl)c1
inactive: Potency [1] > 20.6 µM | Potency [2] > 20.6 µM | Potency [3] | activity change, negative = inhibition ([4]; at 25.7 µM (top of the series)) 0.1% | outcome [5] | Potency [13] | Potency [10]
-11.9%: max response [4, 21]
-11.7%: max response [4, 22]
active: Potency ([14]; parasite line B) 3.55 µM | Potency [15] 3.55 µM | Potency [16] 2.51 µM | Potency [7] 3.16 µM | Potency [12] 6.42 µM | Potency [18] 3.98 µM | Potency [19] 3.55 µM | Potency [20] 4.47 µM

COc1ccc2c3c([nH]c2c1)[C@@H]1C[C@@H]2[C@@H](C[C@H](O)[C@H](OC)[C@H]2C(=O)O)CN1CC3
-18.6%: max response [4, 21]
inactive: Potency [1] > 20.6 µM | Potency [2] > 20.6 µM | Potency [3] | activity change, negative = inhibition ([4]; at 25.7 µM (top of the series)) -2.35% | Potency [13]
-20%: max response [4, 22]

CN1CCO[C@H](c2ccccc2)c2ccccc2C1
-11.4%: max response [4, 22]
inactive: Potency [3] | activity change, negative = inhibition ([4]; at 25.7 µM (top of the series)) -1.73% | outcome [5] | Potency [13] | activity, negative = inhibition [14, 23] -5.98% | activity, negative = inhibition [14, 24] 0.83% | Potency [15] | Potency [6] | Potency [17] | Potency [9] | Potency [10] | Potency [11] | Potency [12] | Potency [18] | Potency [19] | Potency [20]
active: Potency [7] 2 µM
-10.4%: max response [4, 21]

COc1ccc([C@@H]2CC(=O)c3c(O)cc(O[C@H]4O[C@@H](CO[C@H]5O[C@@H](C)[C@@H](O)[C@@H](O)[C@@H]5O)[C@@H](O)[C@@H](O)[C@@H]4O)cc3O2)cc1O
inactive: Potency [1] > 20.6 µM | Potency [2] > 20.6 µM | Potency [3] | activity change, negative = inhibition ([4]; at 25.7 µM (top of the series)) -0.902% | outcome [5] | Potency [13] | activity, negative = inhibition [14, 23] 5.87% | activity, negative = inhibition [14, 24] -4.16% | Potency [15] | Potency [16] | Potency [6] | Potency [17] | Potency [7] | Potency [8] | Potency [9] | Potency [10] | Potency [11] | Potency [12] | Potency [18] | Potency [19] | Potency [20]
-12%: max response [4, 21]
-8.76%: max response [4, 22]
